In PubChem BioAssay one finds composite z-score data, which are given here for 36 molecules.

The first assay deals with Human papillomavirus type 1a E7 protein (residues 1-88). Description: HPV1a E7 small-molecule binders, primary screen, biochemical, small-molecule microarray, residues 1-88, 635 nm (AID 1129). To be noted: small-molecule microarray binding, fluorescence 635 nm; higher = more signal.
`Cc1ccc(S[C@]2(C(=O)NCC(F)(F)F)CC(=O)N(C3Cc4ccccc4C3)[C@@H]2c2ccc(CO)cc2I)cc1` came in with a composite z-score of -0.38.

Molecule `[N-]=[N+]=Nc1ccccc1C[C@]1(C(=O)N2CCCCC2)N=C(c2ccc(OCCCO)cc2)O[C@H]1c1ccccc1N=[N+]=[N-]` displayed a composite z-score of 1.24. In turn, `C=CCNC(=O)[C@H]1[C@@H]2C(=O)O[C@@H](c3ccccc3)[C@@H](c3ccccc3)N2[C@@H](c2ccc(O)cc2)[C@]12C(=O)Nc1ccc(C#Cc3ccc(OC)cc3)cc12` gave a composite z-score of 1.22.

In the case of `[N-]=[N+]=NCc1ccccc1C[C@]1(C(=O)NCc2ccccc2)COC(c2ccc(OCCCO)cc2)=N1`, the composite z-score was determined as 1.16.

`O=C1OCC=C[C@H]2OC34C=CCN(CCN5CCOCC5)C(=O)[C@H]3N(CCCCCCO)C(=O)[C@@H]4[C@@H]12` (some centres not stated) returned a composite z-score of -0.206. On the same count and under the same terms, the figure for `[N-]=[N+]=Nc1ccccc1[C@H]1OC(c2ccc(OCCCO)cc2)=N[C@@]1(CCS(=O)(=O)c1ccccc1)C(=O)N1CCOCC1` is 1.26.

The molecule `COC(=O)[C@@]1(Cc2ccccc2)[C@H]2c3cc(C(=O)N(C)C)n(Cc4cc(F)c(F)c(F)c4)c3C[C@H]2CN1C(=O)c1ccccc1` showed a composite z-score of 1.22. `O=C1O[C@H](c2ccccc2)[C@H](c2ccccc2)N2[C@H]1[C@@H](C(=O)N1CCCCCCC1)[C@]1(C(=O)Nc3ccc(C#CC4=CCCCC4)cc31)[C@H]2c1ccc(O)cc1` displayed a composite z-score of 1.36. With `[N-]=[N+]=NCc1ccccc1C[C@]1(C(N)=O)N=C(c2ccc(OCCCO)cc2)O[C@H]1c1ccccc1N=[N+]=[N-]`, the composite z-score turned out to be 1.19.

In turn, `C=CCOC(=O)[C@H]1[C@@H]2C(=O)O[C@@H](c3ccccc3)[C@@H](c3ccccc3)N2[C@@H](c2ccc(OCCOC(=O)[C@H]3C[C@H]4C(=O)N[C@@H](CCCC[N+](C)(C)C)C(=O)N4[C@H]3c3ccc(O)cc3)cc2)[C@]12C(=O)Nc1ccccc12` returned a composite z-score of -0.0508. For `CC(C)NC(=O)[C@@]1(c2ccc([N+](=O)[O-])cc2)CC(=O)N(C(C)C)[C@@H]1c1ccc(CO)cc1`, the composite z-score is -0.0933. On the same count and under the same terms, next, `COc1ccc([Si](C)(C)[C@@H]2[C@@H](CCn3cc([C@H](O)c4ccccc4)nn3)O[C@]3(C(=O)N(C)c4ccccc43)[C@H]2C)cc1`: 0.991. The molecule `COCCOC(=O)N1C(=O)[C@@]2(c3cc(C#CC4=CCCCC4)ccc31)[C@H](C(=O)N1CCN(c3ncccn3)CC1)[C@H]1C(=O)O[C@H](c3ccccc3)[C@H](c3ccccc3)N1[C@@H]2c1ccc(OCCO)cc1` gave a composite z-score of 1.16.

On to `C=CCOC(=O)[C@@H]1[C@H]2C(=O)O[C@H](c3ccccc3)[C@H](c3ccccc3)N2[C@H](c2ccc(OCCOC(=O)[C@H]3C[C@H]4C(=O)N[C@@H](CC(C)C)C(=O)N4[C@H]3c3cccc(OCCO)c3)cc2)[C@@]12C(=O)Nc1ccc(I)cc12`, for which the composite z-score was found to be 1.19. Take `CC(C)N1C(=O)c2ccccc2[C@](C)(C(=O)NCCCN(C)C)[C@@H]1c1ccc(CO)cc1`: the composite z-score came out at 0.717. The molecule `CC(=O)NCCCC[C@@H]1NC(=O)[C@@H]2C[C@H](C(=O)NCCCCCC[N+](C)(C)C)[C@H](c3cccc(OCCO)c3)N2C1=O` displayed a composite z-score of 1.17. Same read-out and setting: the figure for `CCCCN1CC=CC23O[C@@H]4C=CCCOC(=O)C4[C@H]2C(=O)N(CCCO)[C@@H]3C1=O` (some centres not stated) is -1.79; for `C=CCC(OC(C)=O)[C@@H]1[C@@H](N(Cc2cc3ccccc3o2)C(=O)c2cccc3ccccc23)c2cc(OCCCO)ccc2N1C(=O)Cc1ccc(OC)cc1` (some centres not stated) it is -0.328; for `C=CCN1C(=O)[C@]2(COC(c3ccc(OCCCO)cc3)=N2)Cc2ccccc21` it is 1.15. Take `C=C[C@H](C)[C@H](OC(=O)Nc1ccc(OC)cc1)c1ccc(O)c2ccccc12`: the composite z-score is -0.337.

Take `COc1ccccc1CN1C(=O)c2ccccc2[C@](Cc2ccccc2I)(C(=O)NC2CC2)[C@@H]1c1ccc(CO)cc1`: the composite z-score amounted to 1.26. `C=CC[C@@]1(C(N)=O)N=C(c2ccc(OCCCO)cc2)O[C@@H]1c1ccccc1N=[N+]=[N-]`: the composite z-score was determined as 1.24. Regarding `CCN(CC)c1ccc(N2CC=CC34O[C@@H]5C=CCOC(=O)[C@@H]5[C@H]3C(=O)N(CCCCCO)[C@@H]4C2=O)cc1` (some centres not stated), the composite z-score is -0.959. In the case of `COCCOC(=O)N1C(=O)[C@@]2(c3cc(C#CCC(C(=O)OC)C(=O)OC)ccc31)[C@H](c1ccc(OCCO)cc1)N1[C@H](c3ccccc3)[C@H](c3ccccc3)OC(=O)[C@H]1[C@@H]2C(=O)NC[C@H](O)c1ccccc1`, the composite z-score stood at 1.22.

The target in the next assay is Focal adhesion kinase 1 (Homo sapiens) (UniProt Q05397). The experiment in a line: small-molecule microarray binders of FAK, primary screen, biochemical, 635/667 nm fluorescence, BSA, DTT (AID 1130).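 Note: composite of spot emission at 667 nm and signal to noise over triplicate slides.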 To be noted: PTK2 binding, 635 nm fluorescence, higher = more signal.
Focal adhesion kinase 1 (Homo sapiens), sequence (Q05397 whole entry, looked up): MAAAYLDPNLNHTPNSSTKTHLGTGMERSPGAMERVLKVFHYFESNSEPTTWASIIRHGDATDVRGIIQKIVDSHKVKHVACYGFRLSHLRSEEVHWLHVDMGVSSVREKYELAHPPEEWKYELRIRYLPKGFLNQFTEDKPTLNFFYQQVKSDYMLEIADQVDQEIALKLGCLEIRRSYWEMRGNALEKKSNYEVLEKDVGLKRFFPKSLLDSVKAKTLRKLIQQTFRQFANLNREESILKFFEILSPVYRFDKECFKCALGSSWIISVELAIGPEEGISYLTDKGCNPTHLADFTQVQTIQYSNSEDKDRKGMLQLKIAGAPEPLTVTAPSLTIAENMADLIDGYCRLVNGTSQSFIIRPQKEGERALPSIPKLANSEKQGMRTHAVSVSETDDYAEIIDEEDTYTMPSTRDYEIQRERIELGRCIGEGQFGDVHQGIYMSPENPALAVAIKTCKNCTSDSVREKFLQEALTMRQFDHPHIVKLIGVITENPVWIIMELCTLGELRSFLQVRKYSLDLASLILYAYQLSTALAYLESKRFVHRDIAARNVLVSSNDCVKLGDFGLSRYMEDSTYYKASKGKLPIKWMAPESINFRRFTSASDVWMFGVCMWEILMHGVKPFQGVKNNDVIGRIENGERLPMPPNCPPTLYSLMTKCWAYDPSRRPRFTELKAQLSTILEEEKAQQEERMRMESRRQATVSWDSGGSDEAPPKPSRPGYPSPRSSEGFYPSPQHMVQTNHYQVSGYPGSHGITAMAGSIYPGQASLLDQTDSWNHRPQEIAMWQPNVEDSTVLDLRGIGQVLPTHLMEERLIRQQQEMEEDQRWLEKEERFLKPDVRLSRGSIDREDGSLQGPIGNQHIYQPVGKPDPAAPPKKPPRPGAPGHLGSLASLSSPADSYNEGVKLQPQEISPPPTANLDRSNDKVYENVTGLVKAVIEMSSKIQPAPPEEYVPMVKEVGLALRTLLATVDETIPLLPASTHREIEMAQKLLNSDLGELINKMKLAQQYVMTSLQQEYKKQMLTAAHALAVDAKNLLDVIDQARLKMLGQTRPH
`C=CC[C@]1(C(=O)O)N=C(c2ccc(OCCCO)cc2)O[C@H]1c1ccccc1CN=[N+]=[N-]` returned a composite z-score of 0.174.

Molecule `C[N+](C)(C)CCCCNC(=O)[C@H]1C[C@H]2C(=O)N3CCC[C@H]3C(=O)N2[C@H]1c1ccc(O)cc1` came in with a composite z-score of 0.446. `[N-]=[N+]=NCc1ccccc1[C@@H]1OC(c2ccc(OCCCO)cc2)=N[C@]1(Cc1ccccc1)C(=O)O` gave a composite z-score of 1.4. Still for that read-out and setting: next, `CN(C)CCCN1C(=O)[C@@]2(c3ccc([N+](=O)[O-])cc3)CC(=O)N(C3CCCCC3)[C@@H]2c2ccc(CO)cc21`: -0.042; `CCOC1=C2C(c3ccc(C)cc3)N(S(=O)(=O)c3ccc(C)cc3)CC2n2c(=O)n(-c3ccccc3)c(=O)n2C1` (configuration not stated): 0.206; `O=C1c2ccccc2[C@](Cc2ccccc2I)(C(=O)O)[C@H](c2ccc(CO)cc2)N1Cc1ccccc1C(F)(F)F`: 0.425. `CCCCCCCCCCC(O)C1C=CC2C(=O)N(c3ccccc3)C(=O)C2N1Nc1ccc([N+](=O)[O-])cc1` (configuration not stated) had a composite z-score of 0.525. Molecule `CCOC(=O)C1=CC[C@@H](c2cccc(Cl)c2)N(S(=O)(=O)c2ccc(C)cc2)[C@H]1c1ccc(C#N)cc1` came in with a composite z-score of 0.444.

In turn, `CCCCCCC#C[Si](O[C@H](c1ccccc1)c1cn([C@H](C)c2ccccc2)nn1)(C(C)C)C(C)C` showed a composite z-score of -0.159. Molecule `O=C(NCC(F)(F)F)[C@@H]1c2ccccc2C(=O)N(Cc2ccccc2)[C@H]1c1ccc(CO)cc1` yielded a composite z-score of -0.813.

`O=C1OCC=C[C@H]2OC34C=CCN(c5ccc(Cl)cc5)C(=O)[C@H]3N(CCCO)C(=O)[C@@H]4[C@@H]12` (some centres not stated) yielded a composite z-score of 0.29. `CCOC(=O)N1C(c2ccc(OCCCO)cc2)=NC(C(=O)OC)N1C(=O)OCC` (configuration not stated) yielded a composite z-score of 0.454. On the same count and under the same terms, next, `Cc1ccc(S[C@]2(C(=O)NCC(F)(F)F)CC(=O)N(C3Cc4ccccc4C3)[C@@H]2c2ccc(CO)cc2I)cc1`: -0.493; `[N-]=[N+]=Nc1ccccc1C[C@]1(C(=O)N2CCCCC2)N=C(c2ccc(OCCCO)cc2)O[C@H]1c1ccccc1N=[N+]=[N-]`: 0.544; `C=CCNC(=O)[C@H]1[C@@H]2C(=O)O[C@@H](c3ccccc3)[C@@H](c3ccccc3)N2[C@@H](c2ccc(O)cc2)[C@]12C(=O)Nc1ccc(C#Cc3ccc(OC)cc3)cc12`: 0.403. `[N-]=[N+]=NCc1ccccc1C[C@]1(C(=O)NCc2ccccc2)COC(c2ccc(OCCCO)cc2)=N1`: the composite z-score turned out to be 1.11. The molecule `O=C1OCC=C[C@H]2OC34C=CCN(CCN5CCOCC5)C(=O)[C@H]3N(CCCCCCO)C(=O)[C@@H]4[C@@H]12` (some centres not stated) came in with a composite z-score of -0.0142. Same read-out and setting: the figure for `[N-]=[N+]=Nc1ccccc1[C@H]1OC(c2ccc(OCCCO)cc2)=N[C@@]1(CCS(=O)(=O)c1ccccc1)C(=O)N1CCOCC1` is 1.32; for `COC(=O)[C@@]1(Cc2ccccc2)[C@H]2c3cc(C(=O)N(C)C)n(Cc4cc(F)c(F)c(F)c4)c3C[C@H]2CN1C(=O)c1ccccc1` it is 0.692. Consider `O=C1O[C@H](c2ccccc2)[C@H](c2ccccc2)N2[C@H]1[C@@H](C(=O)N1CCCCCCC1)[C@]1(C(=O)Nc3ccc(C#CC4=CCCCC4)cc31)[C@H]2c1ccc(O)cc1`, for which the composite z-score came to 5.6. As to `[N-]=[N+]=NCc1ccccc1C[C@]1(C(N)=O)N=C(c2ccc(OCCCO)cc2)O[C@H]1c1ccccc1N=[N+]=[N-]`, the composite z-score worked out at 0.394. `C=CCOC(=O)[C@H]1[C@@H]2C(=O)O[C@@H](c3ccccc3)[C@@H](c3ccccc3)N2[C@@H](c2ccc(OCCOC(=O)[C@H]3C[C@H]4C(=O)N[C@@H](CCCC[N+](C)(C)C)C(=O)N4[C@H]3c3ccc(O)cc3)cc2)[C@]12C(=O)Nc1ccccc12` registered a composite z-score of 0.193. `CC(C)NC(=O)[C@@]1(c2ccc([N+](=O)[O-])cc2)CC(=O)N(C(C)C)[C@@H]1c1ccc(CO)cc1`: the composite z-score is -1.05. In turn, `COc1ccc([Si](C)(C)[C@@H]2[C@@H](CCn3cc([C@H](O)c4ccccc4)nn3)O[C@]3(C(=O)N(C)c4ccccc43)[C@H]2C)cc1` showed a composite z-score of 0.227. `COCCOC(=O)N1C(=O)[C@@]2(c3cc(C#CC4=CCCCC4)ccc31)[C@H](C(=O)N1CCN(c3ncccn3)CC1)[C@H]1C(=O)O[C@H](c3ccccc3)[C@H](c3ccccc3)N1[C@@H]2c1ccc(OCCO)cc1` yielded a composite z-score of 0.31. The same measure, in the same setting: the figure for `C=CCOC(=O)[C@@H]1[C@H]2C(=O)O[C@H](c3ccccc3)[C@H](c3ccccc3)N2[C@H](c2ccc(OCCOC(=O)[C@H]3C[C@H]4C(=O)N[C@@H](CC(C)C)C(=O)N4[C@H]3c3cccc(OCCO)c3)cc2)[C@@]12C(=O)Nc1ccc(I)cc12` is 0.844. In turn, `CC(C)N1C(=O)c2ccccc2[C@](C)(C(=O)NCCCN(C)C)[C@@H]1c1ccc(CO)cc1` came in with a composite z-score of 2.34. Molecule `CC(=O)NCCCC[C@@H]1NC(=O)[C@@H]2C[C@H](C(=O)NCCCCCC[N+](C)(C)C)[C@H](c3cccc(OCCO)c3)N2C1=O` displayed a composite z-score of 0.202.

`CCCCN1CC=CC23O[C@@H]4C=CCCOC(=O)C4[C@H]2C(=O)N(CCCO)[C@@H]3C1=O` (some centres not stated) returned a composite z-score of -0.274.

Take `C=CCC(OC(C)=O)[C@@H]1[C@@H](N(Cc2cc3ccccc3o2)C(=O)c2cccc3ccccc23)c2cc(OCCCO)ccc2N1C(=O)Cc1ccc(OC)cc1` (some centres not stated): the composite z-score is -0.109. `C=CCN1C(=O)[C@]2(COC(c3ccc(OCCCO)cc3)=N2)Cc2ccccc21`: the composite z-score was found to be 0.0652. The molecule `C=C[C@H](C)[C@H](OC(=O)Nc1ccc(OC)cc1)c1ccc(O)c2ccccc12` came in with a composite z-score of -0.208. For `COc1ccccc1CN1C(=O)c2ccccc2[C@](Cc2ccccc2I)(C(=O)NC2CC2)[C@@H]1c1ccc(CO)cc1`, the composite z-score stood at 0.646.
